# The sample as a whole holds a higher share of the strongest signals than the screen did.
# Legend:
# Assay in all cases: glycan array binding signal (z-score within array); higher = stronger binding
# Conditions in all cases: glycan notation: IUPAC condensed, linker removed
# [1] = biological target: Fuc(a1-2)Gal(b1-3)GalNAc(a1-3)[Fuc(a1-2)]Gal(b1-4)Glc
# In short: (§1)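 Arrays were curated from the Consortium for Functional Glycomics database, 3228 in total, and kept only where the protein sequence was available. Binding is expressed as a within-array Z-score. This score was averaged across arrays of the same protein sequence at different concentrations or buffers and across linkers, and negative values can be read as non-binding.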
# [2] = biological target: Fuc(a1-2)Gal(b1-3)GalNAc(b1-4)[Neu5Ac(a2-3)]Gal(b1-4)Glc
# In short: as §1
# [3] = biological target: Fuc(a1-2)Gal(b1-3)GlcNAc(b1-3)Gal(b1-4)Glc
# In short: as §1
# [4] = biological target: Fuc(a1-2)Gal(b1-4)GlcNAc(b1-3)[Fuc(a1-2)Gal(b1-4)GlcNAc(b1-6)]GalNAc
# In short: as §1
# [5] = biological target: Fuc(a1-2)Gal(b1-4)GlcNAc(b1-6)GalNAc
# In short: as §1
# [6] = biological target: Fuc(a1-2)Gal(b1-4)[Fuc(a1-3)]GalNAc(b1-3)Gal(b1-4)[Fuc(a1-3)]GlcNAc
# In short: as §1
# Fuc(a1-2)GlcNAc = biological target: Fuc(a1-2)GlcNAc
# In short: as §1
# [7] = biological target: Fuc(a1-2)[Gal(a1-3)]Gal(b1-3)GlcNAc
# In short: as §1
# [8] = biological target: Fuc(a1-2)[Gal(a1-3)]Gal(b1-4)Glc
# In short: as §1
# Gal(a1-3)Gal(b1-4)GlcNAc = biological target: Gal(a1-3)Gal(b1-4)GlcNAc
# In short: as §1
# Gal(a1-6)Glc = biological target: Gal(a1-6)Glc
# In short: as §1
# [9] = biological target: Gal(b1-3)GalNAc(a1-3)[Fuc(a1-2)]Gal(b1-4)Glc
# In short: as §1
# [10] = biological target: Gal(b1-3)GalNAc(b1-3)Gal(b1-4)Glc
# In short: as §1
# [11] = biological target: Gal(b1-3)[Fuc(a1-4)]GlcNAc(b1-3)Gal(b1-3)[Fuc(a1-4)]GlcNAc
# In short: as §1
# [12] = biological target: Gal(b1-3)[Fuc(a1-4)]GlcNAc(b1-6)GalNAc
# In short: as §1
# [13] = biological target: Gal(b1-4)GlcNAc(b1-2)Man(a1-3)[GlcNAc(b1-4)][Gal(b1-4)GlcNAc(b1-2)Man(a1-6)]Man(b1-4)GlcNAc(b1-4)GlcNAc
# In short: as §1
# [14] = biological target: Gal(b1-4)GlcNAc(b1-2)Man(a1-6)Man(b1-4)GlcNAc(b1-4)GlcNAc
# In short: as §1
# [15] = biological target: Gal(b1-4)GlcNAc(b1-3)Gal(b1-4)GlcNAc(b1-3)Gal(b1-4)GlcNAc(b1-3)Gal(b1-4)GlcNAc(b1-3)Gal(b1-4)GlcNAc(b1-2)Man(a1-3)[Gal(b1-4)GlcNAc(b1-3)Gal(b1-4)GlcNAc(b1-3)Gal(b1-4)GlcNAc(b1-3)Gal(b1-4)GlcNAc(b1-3)Gal(b1-4)GlcNAc(b1-2)Man(a1-6)]Man(b1-4)GlcNAc(b1-4)[Fuc(a1-6)]GlcNAc
# In short: as §1
# [16] = biological target: Gal(b1-4)GlcNAc(b1-3)Gal(b1-4)GlcNAc(b1-3)[Gal(b1-4)GlcNAc(b1-3)Gal(b1-4)GlcNAc(b1-6)]GalNAc
# In short: as §1
# Gal3S(b1-4)Glc = biological target: Gal3S(b1-4)Glc
# In short: as §1
# [17] = biological target: Gal3S(b1-4)[Fuc(a1-3)]GlcNAc
# In short: as §1
# [18] = biological target: Gal3S(b1-4)[Fuc(a1-3)]GlcNAc6S
# In short: as §1
# Gal3S6S(b1-4)GlcNAc6S = biological target: Gal3S6S(b1-4)GlcNAc6S
# In short: as §1
# Gal6S(b1-4)GlcNAc6S = biological target: Gal6S(b1-4)GlcNAc6S
# In short: as §1
# GalNAc(b1-3)GalNAc = biological target: GalNAc(b1-3)GalNAc
# In short: as §1
# GalNAc(b1-4)Gal(b1-4)Glc = biological target: GalNAc(b1-4)Gal(b1-4)Glc
# In short: as §1
# GalNAc(b1-4)GlcNAc = biological target: GalNAc(b1-4)GlcNAc
# In short: as §1
# [19] = biological target: GalNAc(b1-4)GlcNAc(b1-3)GalNAc(b1-4)GlcNAc
# In short: as §1
# [20] = biological target: GlcA3S(b1-3)Gal(b1-4)GlcNAc(b1-3)Gal(b1-4)Glc
# In short: as §1
# [21] = biological target: GlcNAc(a1-4)Gal(b1-4)GlcNAc
# In short: as §1
# [22] = biological target: GlcNAc(a1-4)Gal(b1-4)GlcNAc(b1-3)Gal(b1-4)GlcNAc
# In short: as §1
# [23] = biological target: GlcNAc(a1-4)Gal(b1-4)GlcNAc(b1-3)Gal(b1-4)GlcNAc(b1-3)Gal(b1-4)GlcNAc
# In short: as §1
# [24] = biological target: GlcNAc(b1-2)Man(a1-3)[GlcNAc(b1-2)Man(a1-6)]Man(b1-4)GlcNAc(b1-4)GlcNAc
# In short: as §1
# [25] = biological target: GlcNAc(b1-3)Gal(b1-4)GlcNAc(b1-3)Gal(b1-4)GlcNAc(b1-2)[GlcNAc(b1-3)Gal(b1-4)GlcNAc(b1-3)Gal(b1-4)GlcNAc(b1-6)]Man(a1-6)[GlcNAc(b1-3)Gal(b1-4)GlcNAc(b1-3)Gal(b1-4)GlcNAc(b1-2)Man(a1-3)]Man(b1-4)GlcNAc(b1-4)[Fuc(a1-6)]GlcNAc
# In short: as §1
# [26] = biological target: GlcNAc(b1-3)Gal(b1-4)GlcNAc(b1-6)[Gal(b1-3)]GalNAc
# In short: as §1
# GlcNAc(b1-4)GlcNAc = biological target: GlcNAc(b1-4)GlcNAc
# In short: as §1
# [27] = biological target: GlcNAc(b1-4)GlcNAc(b1-4)GlcNAc
# In short: as §1
# [28] = biological target: GlcNAc(b1-4)GlcNAc(b1-4)GlcNAc(b1-4)GlcNAc(b1-4)GlcNAc
# In short: as §1
# [29] = biological target: GlcNAc(b1-4)GlcNAc(b1-4)GlcNAc(b1-4)GlcNAc(b1-4)GlcNAc(b1-4)GlcNAc
# In short: as §1
# [30] = biological target: Man(a1-2)Man(a1-3)[Man(a1-3)[Man(a1-6)]Man(a1-6)]Man(b1-4)GlcNAc(b1-4)GlcNAc
# In short: as §1
# [31] = biological target: Neu5Ac(a2-3)Gal(b1-3)GlcNAc(b1-2)Man
# In short: as §1
# [32] = biological target: Neu5Ac(a2-3)Gal(b1-3)GlcNAc6S
# In short: as §1
# [33] = biological target: Neu5Ac(a2-3)Gal(b1-4)GlcNAc
# In short: as §1
# [34] = biological target: Neu5Ac(a2-3)Gal(b1-4)[Fuc(a1-3)]GlcNAc
# In short: as §1
# [35] = biological target: Neu5Ac(a2-3)Gal6S(b1-4)GlcNAc
# In short: as §1
# [36] = biological target: Neu5Ac(a2-6)Gal(b1-4)GlcNAc(b1-2)Man(a1-6)[Gal(b1-4)GlcNAc(b1-2)Man(a1-3)]Man(b1-4)GlcNAc(b1-4)GlcNAc
# In short: as §1
# [37] = biological target: Neu5Ac(a2-6)Gal(b1-4)GlcNAc(b1-3)Gal(b1-4)GlcNAc
# In short: as §1
# [38] = biological target: Neu5Ac(a2-6)GlcNAc(b1-4)GlcNAc(b1-4)GlcNAc
# In short: as §1
# [39] = biological target: Neu5Ac9Ac(a2-3)Gal(b1-4)GlcNAc
# In short: as §1
binder,measurement,setting,value
"AAA (Anguilla anguilla), Q7SIC1 (protein) VIPEGYTQENVAVRGKATQSAQLRGEHAANSEASNAIDGNRDSNFYHGSCTHSSGQANPWWRVDLLQVYTITSVTITNRGDCCGERISGAEINIGQHLASNGVNNPECSVIGSMATGETKTFHCPAPMIGRYVVTYLPTSESLHLCEVEVNVDKPAAA",glycan array binding signal (z-score),[1],-0.257
same,glycan array binding signal (z-score),[2],-0.193
same,glycan array binding signal (z-score),[3],-0.189
same,glycan array binding signal (z-score),[4],-0.001
same,glycan array binding signal (z-score),[5],0.002
same,glycan array binding signal (z-score),[6],-0.583
same,glycan array binding signal (z-score),Fuc(a1-2)GlcNAc,8.41
same,glycan array binding signal (z-score),[7],0.046
same,glycan array binding signal (z-score),[8],-0.037
same,glycan array binding signal (z-score),Gal(a1-3)Gal(b1-4)GlcNAc,-0.169
same,glycan array binding signal (z-score),Gal(a1-6)Glc,-0.097
same,glycan array binding signal (z-score),[9],-0.279
same,glycan array binding signal (z-score),[10],0.237
same,glycan array binding signal (z-score),[11],0.164
same,glycan array binding signal (z-score),[12],-0.081
same,glycan array binding signal (z-score),[13],-0.238
same,glycan array binding signal (z-score),[14],-0.168
same,glycan array binding signal (z-score),[15],-0.123
same,glycan array binding signal (z-score),[16],1.43
same,glycan array binding signal (z-score),Gal3S(b1-4)Glc,-0.117
same,glycan array binding signal (z-score),[17],-0.194
same,glycan array binding signal (z-score),[18],-0.154
same,glycan array binding signal (z-score),Gal3S6S(b1-4)GlcNAc6S,-0.044
same,glycan array binding signal (z-score),Gal6S(b1-4)GlcNAc6S,-0.292
same,glycan array binding signal (z-score),GalNAc(b1-3)GalNAc,-0.16
same,glycan array binding signal (z-score),GalNAc(b1-4)Gal(b1-4)Glc,-0.076
same,glycan array binding signal (z-score),GalNAc(b1-4)GlcNAc,1.89
same,glycan array binding signal (z-score),[19],3.34
same,glycan array binding signal (z-score),[20],-0.136
same,glycan array binding signal (z-score),[21],2.3
same,glycan array binding signal (z-score),[22],1.96
same,glycan array binding signal (z-score),[23],2.29
same,glycan array binding signal (z-score),[24],-0.274
same,glycan array binding signal (z-score),[25],0.944
same,glycan array binding signal (z-score),[26],-0.298
same,glycan array binding signal (z-score),GlcNAc(b1-4)GlcNAc,2.2
same,glycan array binding signal (z-score),[27],5.55
same,glycan array binding signal (z-score),[28],7.88
same,glycan array binding signal (z-score),[29],6.77
same,glycan array binding signal (z-score),[30],-0.106
same,glycan array binding signal (z-score),[31],-0.023
same,glycan array binding signal (z-score),[32],0.003
same,glycan array binding signal (z-score),[33],-0.086
same,glycan array binding signal (z-score),[34],-0.098
same,glycan array binding signal (z-score),[35],-0.179
same,glycan array binding signal (z-score),[36],-0.183
same,glycan array binding signal (z-score),[37],-0.202
same,glycan array binding signal (z-score),[38],2.46
same,glycan array binding signal (z-score),[39],-0.102
